# Data reported in PubChem BioAssay.
# Where “and” joins values, the source holds several entries; their conditions need not be identical. Identical values can stand only once. Records with an inconclusive call do not appear. For some assays here: Measured potencies and affinities stand elsewhere. Calls of active or inactive are those of the source. Cut-off read from the data, not from the text of the source, unless noted: active = inhibition above about 80%; inactive = the rest.
# What was measured:
# [1] = liver-stage malaria parasite growth inhibition, primary screen, cell-based, HepG2, luciferase luminescence, HepG2 viability (AID 624349; in the data active = parasite load remaining mostly below about 12%, no sharp cut-off; inactive = mostly above about 10%;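 note: 100% = mean of DMSO negative control wells on the same plate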); details: P. berghei liver stage in HepG2, luciferase luminescence, concentration not given here; parasite load remaining: stronger effect = lower value; viability: measured here: HepG2 viability without parasites
# [2] = tested on: Neuropilin-2 / VEGF-C interaction (human); assay: inhibitors of NRP2–VEGF-C binding, biochemical, microplate binding format, z-score (AID 743281; call rule not given here); details: microplate NRP2/VEGF-C binding assay; stronger effect = lower value
# [3] = tested on: Aerobactin synthetase IucA (Klebsiella pneumoniae); assay: IucA aerobactin synthetase inhibitors, biochemical, Tocris library, absorbance (AID 1345561; call rule not given here;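 note: 100% = enzyme without compound and 0% = no enzyme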); details: purified IucA enzyme assay, absorbance (OD) read-out; stronger effect = lower value;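 tested at 8 µM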
# [4] = growth inhibition of DIPG glioma cells, dose response, cell-based, SU-DIPG-XIII, MIPE5.0, CellTiter-Glo, qHTS (AID 1347064; cut-off not given, nearly all actives have AC50 up to about 23 µM;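 for AC50: cells exposed to compound for 48 hours before the viability read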); details: SU-DIPG-XIII viability, CellTiter-Glo ATP luminescence
# [5] = target: ATP-dependent translocase ABCB1 (Homo sapiens) (UniProt P08183); assay: MDR1 (ABCB1) efflux transporter inhibition, cell-based (AID 377; in the data active = fluorescence slope change above about 50%); details: MDR1-expressing cells, fluorescent substrate accumulation slope; stronger effect = higher value; concentration not given here
# [6] = circadian clock period modulators, cell-based, LOPAC library, luminescence reporter (AID 2774; call rule not given here;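 note: values are relative to mean of DMSO wells on each plate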); details: circadian reporter cells, at 7 µM, actives lie on both sides
# [7] = inhibitors of Cryptococcus chitosan production, flow cytometry, Cibacron Brilliant Red staining (AID 1347148; call rule not given here;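 note: compound exposure lasted three days at 37 degrees C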); details: Cryptococcus neoformans chitosan, stronger effect = lower value; at 99.1 µM unless noted
# [8] = antimalarial activity against Dd2 strain (AID 2302;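 active = growth inhibition above 50% at the single 2 µM test dose, taken to imply half-maximal potency below 2 µM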;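 note: 0% = DMSO untreated growth and 100% = chloroquine plus artemisinin killed control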); details: P. falciparum Dd2 in RBCs, LDH growth readout, 72 h; at 2 µM; stronger effect = higher value
# [9] = target: L-lactate dehydrogenase (Plasmodium falciparum (isolate CDC / Honduras)) (UniProt Q27743); assay: PfLDH activity inhibition – cell lysate, 3D7 strain, counter-screen for P. falciparum growth inhibition project (AID 2304; call rule not given here;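 note: 0% = vehicle and 100% = reference inhibitor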); details: P. falciparum 3D7 crude extract, LDH APAD/NBT absorbance; at 2 µM; stronger effect = higher value
# [10] = inhibition of 3D7 malaria parasite growth – strain 3D7 (AID 2306; call rule not given here;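 note: 0% = DMSO wells and 100% = chloroquine plus artemisinin control wells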); details: P. falciparum 3D7 erythrocytic growth, LDH absorbance, 72 h; at 2 µM; stronger effect = higher value
# [11] = target: Calcium-dependent protein kinase 1 (Plasmodium falciparum (isolate 3D7)) (UniProt P62344); assay: PfCDPK1 kinase inhibitors, biochemical, TCAMS library (AID 1159585; cut-off not given, nearly all actives have IC50 up to about 0.98 µM;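 note: inhibitors leave more ATP so luminescence rises with inhibition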); details: recombinant PfCDPK1, Kinase-Glo ATP depletion luminescence
# [12] = target: Plasmodium falciparum protein kinase 6 (PK6, PF3D7_1337100) (UniProt Q8IDW1); assay: PfPK6 kinase inhibitors, biochemical, TCAMS library (AID 1159586; call rule not given here); details: recombinant PfPK6, Kinase-Glo ATP depletion luminescence
# [13] = target: Protein kinase 7 (PK7), Plasmodium falciparum 3D7 (PF3D7_0213400) (UniProt Q7YTF7); assay: inhibition of Plasmodium PK7 catalytic activity – biochemical, TCAMS antimalarial set, Kinase-Glo luminescence (AID 1159587; call rule not given here); details: recombinant PfPK7, Kinase-Glo ATP depletion luminescence
# [14] = CRL2098 osteosarcoma cell growth inhibition, synergistic combos for chromothripsis tumors, BGB or cisplatin IC20 combos (AID 1671454); details: CRL2098 osteosarcoma cells, drug combinations, stronger effect = higher value;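 note: cells exposed for 96 h before readout; 0% = vehicle DMSO and 100% = killing by high DMSO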
# [15] = HD-MB03 medulloblastoma cell growth inhibition, synergistic combos for chromothripsis tumors, BGB or cisplatin IC20 combos (AID 1671455; in the data active = inhibition above about 83%;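 note: 0% = vehicle DMSO and 100% = high DMSO as cytotoxic control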); details: HD-MB03 medulloblastoma cells, stronger effect = higher value
# [16] = UWB1.289 ovarian carcinoma cell growth inhibition, synergistic combos for chromothripsis tumors, BGB or cisplatin combos (AID 1671456); details: UWB1.289 ovarian carcinoma cells, stronger effect = higher value;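 note: cells exposed to compound for four days; 0% = vehicle DMSO and 100% = killing by high DMSO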
# [17] = LFS_MB_2R medulloblastoma cell growth inhibition, synergistic combos for chromothripsis tumors, cisplatin combos (AID 1671457); details: LFS_MB_2R medulloblastoma cells, stronger effect = higher value;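 note: cells exposed to compound for four days before readout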
# [18] = UWB1.289_BRCA1 ovarian cancer growth, cell-based, BGB or cisplatin combinations (AID 1671459); details: UWB1.289 BRCA1 ovarian carcinoma, drug combinations, stronger effect = higher value
# [19] = human astrocyte viability loss, single and combined drugs, cytotoxicity control for chromothriptic childhood tumor combination screen, cell-based, BGB or cisplatin IC20 combos (AID 1671460); details: Human astrocytes, drug combinations, stronger effect = higher value;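 note: cells exposed to compounds for 96 hours before viability readout; 0% = vehicle and 100% = killing control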
# [20] = modifiers of HSF1 nuclear foci, imaging, Selleck Cancer Library (AID 1347162; in the data active = plate-normalised HSF1 focus index below about 0.46); details: human cells, at 10 µM; SSMD: measured here: HSF1 foci SSMD mean; cell count: measured here: cell number; plate-normalised HSF1 focus index: stronger effect = lower value
# [21] = measured here: combination with BGB at IC20, at 0.5 µM
# [22] = measured here: combination with cisplatin at IC20, at 0.5 µM
# [23] = measured here: combo with BGB at IC20, at 0.5 µM
# [24] = measured here: combo with cisplatin at IC20, at 0.5 µM
# [25] = measured here: inhibition with BGB combination, at 0.05 µM
# [26] = measured here: inhibition with cisplatin combination, at 0.05 µM
# [27] = measured here: combination with cisplatin, at 0.5 µM
# [28] = measured here: combination with cisplatin, at 5 µM
# [29] = BGB combination, concentration series, at 5 µM
# [30] = cisplatin combination, concentration series, at 5 µM
# [31] = measured here: combo with BGB IC20, at 0.5 µM
# [32] = measured here: combo with cisplatin IC20, at 0.5 µM
# Sequence of Calcium-dependent protein kinase 1 (Plasmodium falciparum (isolate 3D7)) (P62344 whole entry, looked up): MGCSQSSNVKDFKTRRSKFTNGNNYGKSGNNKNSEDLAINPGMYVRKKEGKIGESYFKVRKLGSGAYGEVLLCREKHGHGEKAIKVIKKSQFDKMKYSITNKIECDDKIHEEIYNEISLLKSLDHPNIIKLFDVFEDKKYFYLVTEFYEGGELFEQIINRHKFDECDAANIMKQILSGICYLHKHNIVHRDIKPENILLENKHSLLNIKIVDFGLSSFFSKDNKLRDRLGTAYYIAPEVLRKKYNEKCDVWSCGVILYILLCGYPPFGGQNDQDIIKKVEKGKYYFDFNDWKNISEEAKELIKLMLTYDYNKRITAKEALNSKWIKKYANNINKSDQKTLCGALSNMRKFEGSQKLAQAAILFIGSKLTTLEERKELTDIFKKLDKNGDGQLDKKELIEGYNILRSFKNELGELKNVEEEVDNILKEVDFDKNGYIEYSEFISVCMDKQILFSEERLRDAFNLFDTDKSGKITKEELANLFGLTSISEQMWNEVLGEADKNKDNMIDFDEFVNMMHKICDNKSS
# Sequence of L-lactate dehydrogenase (Plasmodium falciparum (isolate CDC / Honduras)) (Q27743 whole entry, looked up): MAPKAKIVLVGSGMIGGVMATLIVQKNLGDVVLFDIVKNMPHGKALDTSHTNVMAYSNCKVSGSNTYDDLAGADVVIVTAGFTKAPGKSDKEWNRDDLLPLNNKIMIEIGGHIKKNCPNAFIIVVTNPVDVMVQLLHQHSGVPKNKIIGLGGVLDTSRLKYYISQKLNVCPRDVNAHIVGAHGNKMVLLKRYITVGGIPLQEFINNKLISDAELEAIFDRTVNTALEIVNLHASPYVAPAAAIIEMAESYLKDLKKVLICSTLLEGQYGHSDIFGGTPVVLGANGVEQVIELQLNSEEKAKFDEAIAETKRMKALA
# Sequence of Protein kinase 7 (PK7), Plasmodium falciparum 3D7 (PF3D7_0213400) (Q7YTF7 1-343): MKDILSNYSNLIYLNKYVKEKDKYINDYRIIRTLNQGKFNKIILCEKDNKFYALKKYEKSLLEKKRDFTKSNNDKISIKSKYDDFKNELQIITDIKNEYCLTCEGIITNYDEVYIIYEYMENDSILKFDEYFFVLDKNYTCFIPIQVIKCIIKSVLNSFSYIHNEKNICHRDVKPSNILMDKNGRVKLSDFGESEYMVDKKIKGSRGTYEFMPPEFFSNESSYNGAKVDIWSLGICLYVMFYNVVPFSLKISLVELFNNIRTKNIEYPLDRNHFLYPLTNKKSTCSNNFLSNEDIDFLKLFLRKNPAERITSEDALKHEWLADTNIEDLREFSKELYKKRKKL
# Sequence of ATP-dependent translocase ABCB1 (Homo sapiens) (P08183 whole entry, looked up): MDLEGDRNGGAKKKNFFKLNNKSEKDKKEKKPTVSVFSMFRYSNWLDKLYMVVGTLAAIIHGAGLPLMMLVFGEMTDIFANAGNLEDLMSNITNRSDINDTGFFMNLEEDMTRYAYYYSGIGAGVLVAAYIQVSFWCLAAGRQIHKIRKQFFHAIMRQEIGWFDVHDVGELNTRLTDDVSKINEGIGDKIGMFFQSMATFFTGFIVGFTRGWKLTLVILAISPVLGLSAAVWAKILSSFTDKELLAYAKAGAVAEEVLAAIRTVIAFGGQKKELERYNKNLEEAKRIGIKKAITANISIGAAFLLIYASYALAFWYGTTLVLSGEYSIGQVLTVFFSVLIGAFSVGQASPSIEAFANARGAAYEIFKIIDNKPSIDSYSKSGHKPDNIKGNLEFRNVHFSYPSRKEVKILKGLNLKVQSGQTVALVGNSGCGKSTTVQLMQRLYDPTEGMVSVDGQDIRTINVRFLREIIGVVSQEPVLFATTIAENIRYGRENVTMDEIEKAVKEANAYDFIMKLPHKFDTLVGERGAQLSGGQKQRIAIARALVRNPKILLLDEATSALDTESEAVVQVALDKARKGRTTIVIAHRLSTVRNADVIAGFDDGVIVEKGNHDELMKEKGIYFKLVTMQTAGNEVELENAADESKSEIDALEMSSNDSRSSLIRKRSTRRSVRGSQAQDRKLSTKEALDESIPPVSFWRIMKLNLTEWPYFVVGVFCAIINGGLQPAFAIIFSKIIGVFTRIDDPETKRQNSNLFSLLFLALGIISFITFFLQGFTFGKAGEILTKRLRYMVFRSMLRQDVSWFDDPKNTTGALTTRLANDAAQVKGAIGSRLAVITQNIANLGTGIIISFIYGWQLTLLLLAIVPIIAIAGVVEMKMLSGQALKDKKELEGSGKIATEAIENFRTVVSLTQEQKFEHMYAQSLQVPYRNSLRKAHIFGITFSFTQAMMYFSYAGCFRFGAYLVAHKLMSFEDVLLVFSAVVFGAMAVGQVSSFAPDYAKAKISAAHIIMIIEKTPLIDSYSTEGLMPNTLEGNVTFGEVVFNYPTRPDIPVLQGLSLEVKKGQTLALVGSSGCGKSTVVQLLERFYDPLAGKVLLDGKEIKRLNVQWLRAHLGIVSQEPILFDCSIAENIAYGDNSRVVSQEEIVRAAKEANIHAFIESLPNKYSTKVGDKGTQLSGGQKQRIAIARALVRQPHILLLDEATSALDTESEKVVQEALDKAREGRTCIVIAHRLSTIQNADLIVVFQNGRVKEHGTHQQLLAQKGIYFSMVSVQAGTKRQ
# Sequence of Plasmodium falciparum protein kinase 6 (PK6, PF3D7_1337100) (Q8IDW1 1-305): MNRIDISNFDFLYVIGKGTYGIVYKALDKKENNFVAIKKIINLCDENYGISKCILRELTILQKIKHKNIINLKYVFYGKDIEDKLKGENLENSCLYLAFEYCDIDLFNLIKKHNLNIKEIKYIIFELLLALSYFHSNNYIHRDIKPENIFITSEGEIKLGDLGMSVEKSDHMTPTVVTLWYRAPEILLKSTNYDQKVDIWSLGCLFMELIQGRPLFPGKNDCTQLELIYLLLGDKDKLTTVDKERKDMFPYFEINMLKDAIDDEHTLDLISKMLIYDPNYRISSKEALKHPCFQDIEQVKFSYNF
compound,measurement,setting,value
CCOC(=O)[C@H](CCc1ccccc1)N[C@H]1CCc2ccccc2N(CC(=O)O)C1=O,parasite load remaining,[1],126% (inactive) and 36.1% (inactive) and 94.6% (inactive)
same,viability,[1],90.1% and 91.8% and 66.1%
same,z-score,[2],-0.908 (inactive)
same,remaining activity,[3],104% (inactive)
same,outcome,[4],inactive
Clc1cccc(Cl)c1NC1=NCCN1,fluorescence slope change,[5],110% (active)
same,period change,[6],0.005 h (inactive)
same,z-score,[2],0.177 (inactive)
same,remaining activity,[3],106% (inactive)
same,fold fluorescence,[7],4.6 [at 217.3 µM] (inactive)
NC12CC3CC(CC(C3)C1)C2,growth inhibition,[8],-1% (inactive)
same,inhibition,[9],-7% (inactive)
same,growth inhibition,[10],98% (active)
same,period change,[6],-0.05 h (inactive)
same,outcome,[11],inactive
same,outcome,[12],inactive
same,outcome,[13],inactive
same,outcome,[4],inactive
same,fold fluorescence,[7],3.81 [at 330.6 µM] (inactive)
O=C1CCC(N2C(=O)c3ccccc3C2=O)C(=O)N1 (stereo not given),fluorescence slope change,[5],58.2% (active)
same,period change,[6],0.105 h (inactive)
same,remaining activity,[3],108% (inactive)
same,fold fluorescence,[7],3.34 [at 193.6 µM] (inactive)
c1ccc([C@H]2CN3CCSC3=N2)cc1,fluorescence slope change,[5],63.5% (active)
same,growth inhibition,[8],1% (inactive)
same,inhibition,[9],5% (inactive)
same,growth inhibition,[10],93% (active)
same,period change,[6],-0.17 h (inactive)
same,outcome,[11],inactive
same,outcome,[12],inactive
same,outcome,[13],inactive
same,outcome,[4],inactive
c1ccc(CC2=NCCN2)cc1,growth inhibition,[8],0% (inactive)
same,inhibition,[9],-3% (inactive)
same,growth inhibition,[10],94% (active)
same,outcome,[11],inactive
same,outcome,[12],inactive
same,outcome,[13],inactive
S=c1nc[nH]c2nc[nH]c12,parasite load remaining,[1],27.1% (inactive) and 38.1% (inactive) and 20.6% (inactive)
same,viability,[1],73.4% and 55.1% and 57.4%
same,inhibition,[14]; at 0.5 µM,-2.69% (inactive) and -57.6% (inactive) and -53.9% (inactive)
same,inhibition,[14]; [21],-5.16% and -41% and -65.5%
same,inhibition,[14]; [22],-32% and -63.9% and -65.9%
same,inhibition,[15]; at 0.5 µM,-4.55% (inactive) and -3.29% (inactive) and -17.6% (inactive)
same,inhibition,[15]; [23],-4.3% and -15.6% and -16.3%
same,inhibition,[15]; [24],-5.54% and 2.44% and -26.8%
same,inhibition,[16]; at 0.5 µM,57.7% (inactive) and 56.2% (inactive) and 56.1% (inactive)
same,inhibition,[16]; [25],-14.8% and -13.6% and -15.6%
same,inhibition,[16]; [26],-7.08% and -3.38% and -9.93%
same,inhibition,[17]; at 0.5 µM,-7.19% (inactive) and -1.38% (inactive) and -2.98% (inactive)
same,inhibition,[17]; [27],-15.5% and -27.1% and 4.18%
same,inhibition,[17]; [28],-9.32% and -12.4% and -4.44%
same,inhibition,[18]; [29],95.7% and 91.5% and 93.1%
same,inhibition,[18]; at 0.5 µM,63.6% (inactive) and 53.4% (inactive) and 47.8% (inactive)
same,inhibition,[18]; [30],100% and 93.5% and 94.9%
same,inhibition,[19]; at 0.5 µM,13.8% (inactive) and -4.07% (inactive) and -10.8% (inactive)
same,inhibition,[19]; [31],14.2% and -8.32% and -0.26%
same,inhibition,[19]; [32],3.43% and 3.12% and -27.4%
CC1COc2c(N3CCN(C)CC3)c(F)cc3c(=O)c(C(=O)O)cn1c23 (stereo not given),period change,[6],0.06 h (inactive)
same,outcome,[4],inactive
same,inhibition,[14]; at 0.5 µM,-97.4% (inactive) and -9.66% (inactive) and -3.54% (inactive)
same,inhibition,[14]; [21],-84.4% and -20.4% and 15.5%
same,inhibition,[14]; [22],-95.4% and 17.6% and 11.9%
same,inhibition,[15]; at 0.5 µM,-17.7% (inactive) and 0.8% (inactive) and 1.26% (inactive)
same,inhibition,[15]; [23],-22% and -1.41% and -0.426%
same,inhibition,[15]; [24],-27.3% and 2.8% and -2.37%
same,inhibition,[16]; at 0.5 µM,-7.78% (inactive) and 3.9% (inactive) and 3.09% (inactive)
same,inhibition,[16]; [25],-28.7% and 4.48% and 2.71%
same,inhibition,[16]; [26],-3.9% and 3.6% and -0.825%
same,inhibition,[17]; at 0.5 µM,-19.3% (inactive) and 6.15% (inactive) and -0.77% (inactive)
same,inhibition,[17]; [27],-23.3% and -0.024% and 7.26%
same,inhibition,[17]; [28],-88.9% and 5.83% and 8.15%
same,inhibition,[18]; [29],-49.7% and -1.75% and -2.9%
same,inhibition,[18]; at 0.5 µM,-9.08% (inactive) and -0.86% (inactive) and 1.25% (inactive)
same,inhibition,[18]; [30],-6.84% and 7.33% and -3.71%
same,inhibition,[19]; at 0.5 µM,-0.29% (inactive) and 4.48% (inactive) and 7.23% (inactive)
same,inhibition,[19]; [31],12.7% and 6.41% and 15%
same,inhibition,[19]; [32],-18.7% and -2.95% and 15.1%
COc1c(N2CCNC(C)C2)c(F)cc2c(=O)c(C(=O)O)cn(C3CC3)c12 (stereo not given),inhibition,[14]; at 0.5 µM,-43.6% (inactive) and -34.5% (inactive)
same,inhibition,[14]; [21],-42.5% and -87.3%
same,inhibition,[14]; [22],-71.8% and 0.194%
same,inhibition,[15]; at 0.5 µM,-13.9% (inactive) and 3.18% (inactive)
same,inhibition,[15]; [23],-14.1% and 5.19%
same,inhibition,[15]; [24],-19.6% and 0.97%
same,inhibition,[16]; at 0.5 µM,-2.27% (inactive) and 6.63% (inactive)
same,inhibition,[16]; [25],-7.46% and -0.326%
same,inhibition,[16]; [26],-30.7% and -0.886%
same,inhibition,[17]; at 0.5 µM,-11.1% (inactive) and 6.57% (inactive)
same,inhibition,[17]; [27],-12.5% and 9.12%
same,inhibition,[17]; [28],-5.47% and -26.4%
same,inhibition,[18]; [29],-10.3% and 3.45%
same,inhibition,[18]; at 0.5 µM,-4.22% (inactive) and 5.59% (inactive)
same,inhibition,[18]; [30],-1.48% and 7.21%
same,inhibition,[19]; at 0.5 µM,-3.01% (inactive) and 1.57% (inactive)
same,inhibition,[19]; [31],-5.37% and 4.53%
same,inhibition,[19]; [32],-9.08% and 0.874%
CC1(C)O[C@@H]2[C@@H](CO[C@@]3(COS(N)(=O)=O)OC(C)(C)O[C@@H]23)O1,parasite load remaining,[1],169% (inactive) and 59.3% (inactive) and 91.8% (inactive)
same,viability,[1],90.1% and 108% and 69.4%
same,z-score,[2],-1.38 (inactive)
same,remaining activity,[3],121% (inactive)
NS(=O)(=O)c1cc2c(cc1Cl)NCNS2(=O)=O,period change,[6],0.06 h (inactive)
same,outcome,[4],inactive
O=C1c2c(O)ccc(O)c2C(=O)c2c(NCCNCCO)ccc(NCCNCCO)c21,period change,[6],-1.74 h (active)
same,AC50,[4],10.5 µM (active)
same,SSMD,[20],-1.6
same,cell count,[20],7320
same,plate-normalised HSF1 focus index,[20],0.898 (inactive)
same,inhibition,[14]; at 0.5 µM,7.34% (inactive)
same,inhibition,[14]; [21],20.4%
same,inhibition,[14]; [22],-13.9%
same,inhibition,[15]; at 0.5 µM,88% (active)
same,inhibition,[15]; [23],86.5%
same,inhibition,[15]; [24],84.8%
same,inhibition,[16]; at 0.5 µM,64.9% (inactive)
same,inhibition,[16]; [25],-29.8%
same,inhibition,[16]; [26],-25.8%
same,inhibition,[17]; at 0.5 µM,-5.4% (inactive)
same,inhibition,[17]; [27],20.8%
same,inhibition,[17]; [28],92.5%
same,inhibition,[18]; [29],105%
same,inhibition,[18]; at 0.5 µM,63.4% (inactive)
same,inhibition,[18]; [30],104%
same,inhibition,[19]; at 0.5 µM,68.8% (inactive)
same,inhibition,[19]; [31],69.1%
same,inhibition,[19]; [32],56.7%
